Assay outcomes from PubChem BioAssay.
HCMV antiviral: blocks human cytomegalovirus replication; HFF cells, HCMV-luciferase reporter, 72 h; active compounds read low; activity change, negative = inhibition, % at 57.5 µM; hit rate 4.5% among 410,000; AID 1259415; in the data active = activity change below about -60%; inconclusive = no clear call, values can overlap the other calls; inactive = above about -39%
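Screen run at 2 compound doses on HFFs infected with reporter HCMV, MOI 1 PFU/cell. Luciferase activity from cell lysates at 72 h post infection gave inhibition relative to buffer-only and Salinomycin wells.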
HCV inh: HCV inhibition. AID 651820. Potency, µM (doses to about 41.8 µM), for inactives: top-dose activity change, negative = inhibition, most hits filed as inhibitors. hit rate 3.4% among 340,000. Huh7.5.1 HCVcc-Cre infection, luciferase reporter, 44 h; active = well fitted inhibition curve with a large enough effect; inconclusive = small, poorly fitted or top-dose-only effect, or another doubt; inactive = no such curve, though single readings can be large or run the other way; also: potency is read from the fitted curve at half-maximal effect
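Whole-lifecycle infectious HCVcc-Cre system; cells 1,000/well, compound then virus (~0.5 moi) added 4 h after plating, 44 h culture. Luciferase read 15 sec following 15 min substrate incubation, room temp.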
LASV entry inh: blocks Lassa virus binding to or entry into cells. Potency, µM (series often up to 37.9 µM), inactives show at the highest dose activity change, negative = inhibition, usual class: inhibitors. hit rate 1.2% among 300,000. Lassa virus pseudotype entry inhibition, cell reporter; calls by dose curve; tested in HEK293 cells; also: potency is read from the fitted curve at half-maximal effect; nearly all actives have a fitted effect of over 50% in size
Marburg entry inh: inhibitors of Marburg virus binding or cell entry; Marburg virus pseudotyped entry inhibition, cell reporter; hit rate 1.8% among 300,000; Potency, µM (series often up to 37.8 µM), for the others: at the top dose activity change, negative = inhibition, actives largely listed as inhibitors; calls by dose curve; tested in HEK293 cells; also: potency is read from the fitted curve at half-maximal effect
FMDV antiviral: antivirals against foot and mouth disease virus. FMDV antiviral cell-based qHTS. Potency, µM (top dose mostly 57.9 µM), inactives show at the top dose activity change, negative = inhibition, most hits filed as inhibitors. hit rate 1.2% among 410,000; calls by dose curve; tested in HEK293T cells; also: read-out not given here; potency is read from the fitted curve at half-maximal effect; nearly all actives have a fitted effect of over 45% in size
* marks the source's active call; other numbers are inactive results; ? = inconclusive; . = no result given; + = active, no number; [ ] = remark or other dose. Hits are enriched below; roughly 7.9% of the tested compounds scored in any of these assays. % is scaled to controls: 0 for no effect and ±100 for the full control effect.

SMILES	HCMV antiviral	HCV inh	LASV entry inh	Marburg entry inh	FMDV antiviral
COc1ccc(N(C)C(=O)CCn2cnc3onc(-c4ccc(F)cc4)c3c2=O)c(OC)c1	-10	.	-23%[46.1 µM]	.	?
CC1(C)CC(=O)C=C(c2cccc(Br)c2)C1	-64*	-23%	.	.	-3%
COC(=O)[C@@H]1C[C@@]2(O)[C@H](O)[C@H](O)[C@H](O)C[C@H]2N1Cc1cc(OC)cc(OC)c1	8	18%[8.37 µM]	.	.	2%
CN1CCN(C2=C(Cl)C(=O)N(CCc3ccccc3)C2=O)CC1	-68*	?	-17%	-1%	21%
CCCn1c(=O)c2sccc2n2c(CCCC(=O)N3CCN(c4cccc(C)c4C)CC3)nnc12	-17	.	4%[46.1 µM]	.	16µM*
CCOC(=O)c1ccc(NC(=S)N(CCCN(CC)CC)Cc2ccco2)cc1	-4	?	?	-53%	1%
CC(C)[C@H](NC(=O)[C@H](CCCN=C(N)N)NC(=O)NC(Cc1ccccc1)C(=O)O)C(=O)NC(C=O)CCCN=C(N)N (some centres undefined)	11	-7%[8.37 µM]	-1%	?	-7%
CC(C)c1ccc(OCC(=O)NNC(=S)NC(=O)C2CC2)cc1	-98*	-26%	?	?	0%
CC(C)c1ccc(-c2nc3ccccc3s2)cc1	-95*	1%	?	?	0%
COc1cc([N+](=O)[O-])cc(/C=N/NC(=O)C(C)Nc2cccc(C)c2)c1O (centres undefined)	-38	0%	7%	-19%	-19%
Nc1ccc2c(c1)C(=O)c1cc(N)c(Cl)cc1-2	37	25µM*	-8%[46.1 µM]	?	27%
Cc1ccc2c(c1)[nH]c1c(N3CCN(Cc4ccccc4)CC3)ncnc12	-85*	3.2µM*	21µM*	16µM*	.
CC(=O)Nc1c(I)cc(I)c(C(=O)O)c1I	-5	.	.	.	-14%
CC(C)(O)C#Cc1ccc(N2C(c3ccsc3)=Cc3ccc(F)cc3C2c2c[nH]c3ccccc23)cc1 (centres undefined)	-63*	.	.	.	-13%
C[C@H](CO)N1C[C@H](C)[C@@H](CN(C)C(=O)Nc2ccccc2)Oc2c(NC(=O)C3CCCCC3)cccc2C1=O	4	8%	.	.	66%
CC(=O)Nc1ccc2[nH]c3ccccc3c2c1	-3	-9%	22%	26%	.
Cc1ccc(NC(=O)C2CCCN2S(=O)(=O)c2cccc3cccnc23)cc1C (centres undefined)	-7	.	.	-6%[46.1 µM]	-7%
O=C(OC1CNC(C#Cc2cc3ncnc(Nc4ccc5c(ccn5Cc5cc(F)ccc5F)c4)c3s2)C1)N1CCOCC1 (centres undefined)	.	.	4µM*	.	.
CC(=O)N1[C@@H]2Cn3c(ccc(-c4ccccc4F)c3=O)[C@H]1[C@@H](C(=O)N1CCOCC1)[C@@H]2CO	-19	.	.	.	.
Cc1ccc(NC(=O)CSC2=C(C#N)C(c3ccc4c(c3)OCO4)C3=C(CCCC3=O)N2)c(C)c1 (centres undefined)	-65*	-23%	?	-27%	-18%
OC(c1cc(C(F)(F)F)nc2c(Cl)cc(Cl)cc12)C1CCCCN1 (centres undefined)	2	?	?	?	-10%
COc1ccc([N+](=O)[O-])cc1NC(=O)C(C)N(C)Cc1cccc(OC)c1OC (centres undefined)	-33	35µM*	?	?	?
Cc1ccc(-n2sc3ccccc3c2=O)cc1	-32	?	?	3.2µM*	-3%
Cc1ccc(Nc2nc(-c3c(C)nc4ccccn34)cs2)cc1	-101*	?	?	-41%	25µM*
Cc1c(Br)c([N+](=O)[O-])nn1CC(=O)Nc1ccc2nc3n(c(=O)c2c1)CCCC3	-26	-21%	.	.	-11%
SMILES	HCMV antiviral	HCV inh	LASV entry inh	Marburg entry inh	FMDV antiviral
CC1(C)NCCN2C(=O)CS[C@H]21	.	.	.	16%[46.1 µM]	.
COC(=O)C1=CN(CCOC23CC4CC(CC(C4)C2)C3)C=C(C(=O)OC)C1c1ccsc1	-32	32µM*	?	?	-22%
CN(Cc1ccc(Cl)cc1Cl)C(=O)c1cccc(S(=O)(=O)NCc2ccccc2)c1	-5	-25%	-8%	-54%	15%
CC1=C(C(=O)OC2CCCCC2)C(c2ccc(F)cc2)NC(=O)N1 (centres undefined)	-38	-9%	-14%[46.1 µM]	?	0%
COc1ccccc1-c1ccc(C(=O)N2CCC(N3CCc4ccccc4C3)CC2)c(N(C)CC2COCCO2)n1 (centres undefined)	.	.	.	.	1%
CN(C)c1ccc(N=Nc2ccccc2C(=O)OCC(=O)NCC2CCCCC2)cc1	-61*	10%	-12%	?	-12%
